Experimental data as given in the supplement of paper PMC6555819.

These sequences were tested on PPARg DBDmut:RXRa IVT, anti-PPARg (DBD mutation: PPARg1 K132A/R137A, NR concentration 270 nM, RXRa partner concentration 90 nM) (assay: PBM binding z-score (relative to random genomic background probes); higher = stronger binding; sequences stand for … in GC…GCGATTGACAGCGTAGAATGAAGG).
Summary of the method: (§1)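 Custom Agilent 4×180K protein-binding microarrays carried double-stranded probes. Their 34-nt variable regions held direct-repeat seeds, single-nucleotide variants, half-site ablations and random human genomic background sequences. Arrays were incubated 1 h with ligand-free nuclear receptor dimers in PBS pH 7.4, 2% milk, 0.02% Triton X-100, 1 mM DTT, 0.2 mg/mL BSA and 0.4 mg/ml salmon testes DNA. Antibodies against each partner (one per run) detected binding, and scanned fluorescence was regression-normalized. Binding z-scores use random background probes as reference.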

Sequence	PBM binding z-score
ACTATTAGTTGAGACGAGGACAACCGATAGGTTG	0.291
GGTATTAGTTGAAAGGGCAACCGAATGATTCTCG	1.15
CCGACTGGGGCAAGGGTACCATAACGCACAGCCA	0.123
CGTCCAAGGTCAGCAGGTCAGTGACAGCGACGTG	-0.271
CAAGCTAGGTCACGAAAGGTCAAAGTCGAATGAC	2.17
TAGCCTAGGTCATGCGGGCCATTATAGTGTCGGC	0.0501
CAAACTAGGTCACCGGAAGGTCAAAGACCGCATG	2.33
TCATATAGGTAAATGCTAGGTGAAAGCCCGATCT	0.828
CTCGAAAGGTCGTGCTCAGGCGAGTATACCAAAC	0.141
GCTAGTTGGTCAGTAAAAGTTCACACACCGGTCG	-0.358
CCGACTGGGGCATAAGGTTACCTTAAGCCAGCCC	-0.344
TAGCCTAGGTCATTCAGGGGCCAGTAAAGAAAGC	0.536
CATACTGGGTCAGCTAGGCCAGAGTAGGGACGGC	0.321
CAGCCTAGGTCAGTGCCAGTATAGGAGGAACGTT	-1.18
TCTCGGAGGACACGAAAGGTCAGATCTCGACATC	-0.0755
CAAACTAGGTCAAAGGTCCAAGTCGAGCCAACCA	1.57
CAAACTAGGTCCAAGGTCAAAGTCGAGCCAACCA	0.406

These sequences were tested on PPARg DBDmut IVT, anti-PPARg (DBD mutation: PPARg1 K132A/R137A, NR concentration 270 nM) in the same assay as above.
Summary of the method: as §1

Sequence	PBM binding z-score
CGTCCAAGGTCAAGGTCGGTGAAAGAGACTCGAA	-0.563
TCTTGTAGATCAATAGAGGTTCAGAAAGTGCGCT	1.1
CCTACTGGGCCAACGTCATTGATCAGTCAAAGCA	-0.52
AGAACGAGGGCACGCAGAGTTGATAGCAGAGTAG	0.16
GCCTATAGGTAATACAAGGTGAAAGTCCGATTGT	0.233
TAGCCTAGGTCATTGGGCGAGTATAGTACGCATC	-0.0966
ACAGACAGGTGAGTGAAGGTAACTAAGCTGGACG	-0.677
TTACCAAGTTGAGCTGAGGTCGTTGATCCAACTC	-0.114
TGAGTGAGGTTAAAGATCAGGGAACGTGGCGTCG	0.826
CCTCGGAGGACTGAAGGTCAGAGCTGTCCGCTTT	-3.05
CCTACTGGGCCACGGTCATTGATCAGTCAAAGCA	-0.479
GGAACGAGGACATTCGAGTTGATAGCATGGCGAT	-0.578
CTACCAAGGAGAACAAGGTCGTTGATTACTATTC	0.25
TCGAGTAGGTTGGGGGCATTCAGAATGGCGTCGA	5.62
CCAGATAGGTGAAAGGTAACTCAGTCTGGTACGC	-0.0951
ACTCGGAGGACAAAGGCCAGAGCTACGCCAGTGA	-1.31
CAAACTAGGTCAAGTTCAAAGTCGGTTTGTGCCA	4.23
GTACCAAGGTGGATAGGTCGTTGATGAGTAGGCG	-1.37
TCTGCTCGGTCAGTTGGTCAGCTAACGAGCTGCC	0.0745
CATACAGTGTCAGCTAGGCCAGAGTAGGGACGGC	-0.0038

Sequence	PBM binding z-score
CGTCCAAGGACAAAGGTCAGTGAAGAGATGACGG	-0.214
TCTATTACTTGATTAGGGCAACCGAAACAGCGGA	1.58
ACTATTAGTTGAGACGAGGACAACCGATAGGTTG	0.661
GGTATTAGTTGAAAGGGCAACCGAATGATTCTCG	0.67
CCGACTGGGGCAAGGGTACCATAACGCACAGCCA	-0.113
CGTCCAAGGTCAGCAGGTCAGTGACAGCGACGTG	-0.196
CAAGCTAGGTCACGAAAGGTCAAAGTCGAATGAC	-0.0947
TAGCCTAGGTCATGCGGGCCATTATAGTGTCGGC	-0.158
CAAACTAGGTCACCGGAAGGTCAAAGACCGCATG	1.54
TCATATAGGTAAATGCTAGGTGAAAGCCCGATCT	0.941
CTCGAAAGGTCGTGCTCAGGCGAGTATACCAAAC	-0.559
GCTAGTTGGTCAGTAAAAGTTCACACACCGGTCG	0.138
CCGACTGGGGCATAAGGTTACCTTAAGCCAGCCC	-1.61
TAGCCTAGGTCATTCAGGGGCCAGTAAAGAAAGC	0.653
CATACTGGGTCAGCTAGGCCAGAGTAGGGACGGC	0.266
CAGCCTAGGTCAGTGCCAGTATAGGAGGAACGTT	-1.02
TCTCGGAGGACACGAAAGGTCAGATCTCGACATC	-0.793
CAAACTAGGTCAAAGGTCCAAGTCGAGCCAACCA	1.19
CAAACTAGGTCCAAGGTCAAAGTCGAGCCAACCA	0.226

Each sequence was assayed on PPARg homodimer (NR concentration 180 nM) in the same assay as above.
Summary of the method: as §1

Sequence	PBM binding z-score
CGTCCAAGGTCAAGGTCGGTGAAAGAGACTCGAA	2.86
TCTTGTAGATCAATAGAGGTTCAGAAAGTGCGCT	-0.371
CCTACTGGGCCAACGTCATTGATCAGTCAAAGCA	0.534
AGAACGAGGGCACGCAGAGTTGATAGCAGAGTAG	0.313
GCCTATAGGTAATACAAGGTGAAAGTCCGATTGT	0.234
TAGCCTAGGTCATTGGGCGAGTATAGTACGCATC	1.15
ACAGACAGGTGAGTGAAGGTAACTAAGCTGGACG	-0.864
TTACCAAGTTGAGCTGAGGTCGTTGATCCAACTC	-0.328
TGAGTGAGGTTAAAGATCAGGGAACGTGGCGTCG	1.29
CCTCGGAGGACTGAAGGTCAGAGCTGTCCGCTTT	0.742
CCTACTGGGCCACGGTCATTGATCAGTCAAAGCA	0.397
GGAACGAGGACATTCGAGTTGATAGCATGGCGAT	-0.204
CTACCAAGGAGAACAAGGTCGTTGATTACTATTC	0.615
TCGAGTAGGTTGGGGGCATTCAGAATGGCGTCGA	0.737
CCAGATAGGTGAAAGGTAACTCAGTCTGGTACGC	1.74
ACTCGGAGGACAAAGGCCAGAGCTACGCCAGTGA	-0.117
CAAACTAGGTCAAGTTCAAAGTCGGTTTGTGCCA	3.54
GTACCAAGGTGGATAGGTCGTTGATGAGTAGGCG	0.672
TCTGCTCGGTCAGTTGGTCAGCTAACGAGCTGCC	-0.826
CATACAGTGTCAGCTAGGCCAGAGTAGGGACGGC	-0.0558

Sequence	PBM binding z-score
CGTCCAAGGACAAAGGTCAGTGAAGAGATGACGG	2.27
TCTATTACTTGATTAGGGCAACCGAAACAGCGGA	0.91
ACTATTAGTTGAGACGAGGACAACCGATAGGTTG	0.842
GGTATTAGTTGAAAGGGCAACCGAATGATTCTCG	2.69
CCGACTGGGGCAAGGGTACCATAACGCACAGCCA	0.601
CGTCCAAGGTCAGCAGGTCAGTGACAGCGACGTG	4.58
CAAGCTAGGTCACGAAAGGTCAAAGTCGAATGAC	7.93
TAGCCTAGGTCATGCGGGCCATTATAGTGTCGGC	0.864
CAAACTAGGTCACCGGAAGGTCAAAGACCGCATG	7.7
TCATATAGGTAAATGCTAGGTGAAAGCCCGATCT	0.598
CTCGAAAGGTCGTGCTCAGGCGAGTATACCAAAC	0.928
GCTAGTTGGTCAGTAAAAGTTCACACACCGGTCG	2.26
CCGACTGGGGCATAAGGTTACCTTAAGCCAGCCC	0.545
TAGCCTAGGTCATTCAGGGGCCAGTAAAGAAAGC	1.04
CATACTGGGTCAGCTAGGCCAGAGTAGGGACGGC	0.468
CAGCCTAGGTCAGTGCCAGTATAGGAGGAACGTT	0.587
TCTCGGAGGACACGAAAGGTCAGATCTCGACATC	2.23
CAAACTAGGTCAAAGGTCCAAGTCGAGCCAACCA	3.75
CAAACTAGGTCCAAGGTCAAAGTCGAGCCAACCA	1.83
